Screening data: PubChem, several laboratories
The list is not random: actives were taken first. Their share in the collection is about 3.9%.
Cardio protect: myocardial damage modulation in H9c2 cells; H9c2 cardiomyocytes, H2O2 injury protection, ATPLite, 2 h; protection from H2O2 cell death, % at 20 µM; 0.63% of 360,000 active;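 active = compounds giving at least 50% protection of heart cells from peroxide-induced death in the single-dose screen, raw or plate-pattern-corrected value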;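 also: 0% = DMSO wells with peroxide and 100% = DMSO wells without peroxide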
ALR H2O2 inh: human ALR oxidase inhibition via reduced H2O2. P55789. purified ALR, DTT oxidation, H2O2 HRP-luminol luminescence. inhibition, % (no concentration beside the values). 3.8% of 290,000 active;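 active = mean replicate inhibition above about 79%, with every replicate also reaching it, limit read from the data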
Target sequence (P55789 whole entry, looked up): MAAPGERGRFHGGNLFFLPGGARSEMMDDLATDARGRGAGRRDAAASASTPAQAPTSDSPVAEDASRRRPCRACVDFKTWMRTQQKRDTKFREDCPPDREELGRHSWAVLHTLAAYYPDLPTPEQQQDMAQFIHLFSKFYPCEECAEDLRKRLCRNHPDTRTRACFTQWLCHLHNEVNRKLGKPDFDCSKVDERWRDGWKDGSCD
NTR1 agonist: NTR1 (human) agonism; P30989; NTR1-U2OS beta-arrestin-GFP spot imaging, agonist mode; activation, % at 20 µM; 0.17% of 330,000 active; AID 493036;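 active = activation at or above 40% of the spot to cytoplasm intensity ratio, with at least 20 cells analyzed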;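 also: 0% = DMSO without peptide and 100% = 100 nM NTR1 peptide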
UBC9 SUMO inh: blocks human SUMOylation mediated by UBC9; inhibition, % at 35 µM; HTRF SUMOylation assay, SAE1/SAE2 + UBC9, in vitro; AID 2006; 0.36% of 290,000 active; in the data active = inhibition above about 50%, passing the limit was not always enough
Target sequence (P63279 whole entry, looked up): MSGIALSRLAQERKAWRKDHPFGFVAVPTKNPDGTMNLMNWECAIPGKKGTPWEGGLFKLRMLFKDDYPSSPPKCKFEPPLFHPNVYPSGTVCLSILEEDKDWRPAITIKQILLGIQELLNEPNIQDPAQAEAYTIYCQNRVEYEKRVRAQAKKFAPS
* = called active by the depositor; nt = not tested or not shown.

SMILES | Cardio protect | ALR H2O2 inh | NTR1 agonist | UBC9 SUMO inh
Cc1ccc(-c2csc3nc[nH]c(=S)c23)cc1 | 42.7 | 96.6* | 2.7 | -0.9
CCCCNC(=S)N1CCN(c2nc3ccccc3s2)CC1 | -14.9 | -0.1 | 0.3 | 9.3
CCOc1ccc(N(CC(=O)Nc2ccc(C)c(F)c2)C2=NC3CS(=O)(=O)CC3S2)cc1 (configuration not stated) | -4.6 | 17.3 | 0.4 | -13.6
CCOC(=O)c1ccc(NC(=O)CSc2nc3c(c(=O)n2C)SC(C)C3)cc1 (configuration not stated) | -23.8 | 99.6* | 6.0 | 1.0
NC(=O)CC(NC(=O)Cc1ccc(Br)cc1)c1ccc(NCCc2ccccc2F)c([N+](=O)[O-])c1 (configuration not stated) | -3.4 | 1.6 | 2.0 | 62.8*
CC(C)NC(=O)c1ccc2c3n(nc2c1)-c1ccc(Cl)cc1CO3 | -6.6 | -4.2 | 2.7 | 20.9
CCOC(=O)c1cc2c(=O)n3ccccc3nc2n(Cc2ccco2)c1=NC(=O)c1ccccc1OCC | 32.9 | 89.6* | 8.4 | 31.6
Cc1ccc(C(=O)CC(=O)COc2ccc(Cl)cc2C)cc1 | 64.1* | -5.7 | 0.7 | 4.0
Cc1ccc(C(=O)NC(NC(=O)c2ccc(C)cc2)C(Cl)Cl)cc1 | -12.4 | -16.4 | -1.8 | 3.3
Cc1cc(=O)oc2cc(OCCc3ccccc3)ccc12 | 1.4 | -32.1 | 7.6 | -2.2
CN(C)c1ccc(N=Nc2cccc3ccoc23)cc1 | -8.0 | 85.8* | 1.8 | 11.5
COc1cc(C(=O)Nc2ccc3nc4n(c(=O)c3c2)CCCCC4)cc(OC)c1OC | 8.5 | -3.7 | 1.5 | 15.2
O=C(Nc1ccccc1N1CCN(C(=O)c2ccc(Cl)cc2)CC1)c1ccc2c(c1)OCO2 | 20.4 | -19.3 | 1.9 | 6.1
CC(N=Cc1cccc(O)c1O)c1ccccc1 (configuration not stated) | 58.9* | -18.9 | 17.7 | 29.8
Cc1nnc(N2C(=O)C(O)=C(C(=O)c3ccco3)C2c2ccc(C(C)C)cc2)s1 (configuration not stated) | -2.5 | 96.7* | 1.9 | 9.6
O=C(CN1C(=O)c2ccccc2C1=O)Nc1cccc(Cl)c1 | -3.5 | -3.7 | -0.2 | 4.8
CC1(C)Nc2ccc(O)cc2-c2c1ssc2=S | -6.0 | 99.0* | -0.3 | 52.7
Cc1ccc(N=Cc2cccc(O)c2O)c(C)c1 | 72.7* | -7.1 | 5.4 | 8.9
O=C(COc1ccccc1)Nc1ncc2c(n1)CCCC2=O | -0.3 | -4.2 | -1.1 | 2.4
O=C1c2ccccc2NC(c2ccc(O)c(O)c2)N1c1ccccc1Cl (configuration not stated) | 13.2 | 99.6* | 0.0 | 6.4
COc1ccc(N2CCN(C(c3ccc4ncccc4c3)c3nnnn3C(C)C)CC2)cc1 (configuration not stated) | -5.4 | 76.3* | 1.3 | -5.6
Cc1cc(NS(=O)(=O)c2ccccc2)ccc1NS(=O)(=O)c1ccccc1 | -0.1 | nt | nt | nt
CC(=O)C1=C(O)C(=O)N(c2ccc(F)cc2)C1c1ccc(C)cc1 (configuration not stated) | -3.7 | 0.5 | -1.0 | 7.6
Cc1ccc(SCC(=O)O/N=C(\N)c2ccc([N+](=O)[O-])cc2)cc1 | -5.3 | 97.9* | 0.7 | -14.9
Nc1nc(N2CCN(c3cccc(Cl)c3)CC2)n[nH]1 | -1.9 | 99.2* | -0.2 | -11.8
SMILES | Cardio protect | ALR H2O2 inh | NTR1 agonist | UBC9 SUMO inh
COC(=O)/C(=N/Nc1ccccc1C)N1CCCc2ccccc21 | 7.9 | 98.3* | 0.3 | -3.3
Cc1ccc2c(c1)c1c(n2CC(O)CNC(CO)(CO)CO)CCCC1 (configuration not stated) | 3.4 | 96.1* | -0.9 | 5.8
COc1ccc(CSc2nc3nc(C)cc(C)n3n2)cc1F | -4.2 | -5.0 | -0.6 | 7.6
O=C(COc1nncc2ccccc12)NCCC1=CCCCC1 | -2.0 | nt | 0.5 | -6.8
CC1CCCN(C(=O)COc2ccc(Nc3ccccc3)cc2)C1 (configuration not stated) | -2.4 | 98.9* | 0.7 | 10.4
O=C1NN(c2ccc(Cl)c(Cl)c2)C(=O)/C1=C/c1ccc(-c2ccccc2C(=O)O)o1 | -6.5 | 99.0* | -0.5 | -16.0
O=C(CSc1nnc(CNC(=O)c2ccccc2F)o1)Nc1ccc2c(c1)OCO2 | 10.0 | 98.9* | -1.2 | 6.7
Cc1occc1-c1n[nH]c(=S)n1-c1ccccc1 | 5.9 | 94.3* | 0.9 | 11.9
COCCn1cnc2c1c(=O)n(Cc1ccc(C#N)cc1)c(=O)n2Cc1ccccc1 | 1.2 | 1.1 | 0.5 | -2.8
CC(=O)c1c(C)[nH]c(C(=O)CSc2nc3ccc(C)cc3[nH]2)c1C | 12.8 | 97.1* | 3.2 | 16.3
O=C(CN1CCCC1)Nc1cccc(Cl)c1 | 1.4 | -9.7 | 1.4 | 2.9
Cc1ccc(CNS(=O)(=O)c2cc3c(cc2C)N(C)CCO3)cc1 | -9.0 | 88.8* | 1.6 | -16.2
O=[N+]([O-])c1ccc(O)c(/C=N/Nc2nc3ccccc3[nH]2)c1 | 35.0 | 89.0* | -0.1 | -110.2
O=C(CSc1cnc2ccccc2n1)c1ccc(F)cc1 | -3.2 | 97.1* | 0.1 | 4.7
c1ccc(-c2nc(-n3ccnc3)nc(-n3ccnc3)n2)cc1 | 74.4* | 9.9 | 5.3 | 2.5
c1ccc(N2CC[N+]3(CCCC3)CC2)nc1 | -4.5 | 0.5 | 0.8 | 14.0
CC(=O)N1CCN=C1SCc1ccccc1 | 4.0 | 2.9 | 0.6 | 9.1
COc1ccccc1N1CCN(C(=O)c2cccc(N3C(=O)NC4CC3(C)Oc3ccccc34)c2)CC1 (configuration not stated) | -4.6 | 0.4 | -1.5 | -23.0
CCOc1ccc(C(=O)N/N=C(/C)C2C(=O)c3ccccc3C2=O)cc1 | 3.8 | 24.4 | -0.8 | -12.6
O=S1(=O)CC(NCc2ccccc2)C(Nc2ccccc2)C1 (configuration not stated) | 3.0 | 34.9 | 0.8 | 4.0
CCOc1ccccc1NC(=S)N1CCN(c2cccc(OC)c2)CC1 | 1.3 | 98.0* | -0.2 | -15.6
O=C(NC(=S)Nc1cccc([N+](=O)[O-])c1)c1ccco1 | -5.8 | -2.6 | -1.1 | 4.3
Cc1ccc(/C=C2/C(=N)N3N=C(CC(=O)N4CCCC4)SC3=NC2=O)cc1 | -1.5 | 97.4* | nt | -8.2
CCOC(=O)C1CCCN(C(=O)Cc2c(F)cccc2Cl)C1 (configuration not stated) | -1.7 | -1.5 | 0.6 | 3.5
O=[N+]([O-])c1ccc(Cl)c(/C=N/n2c(COc3ccccc3)n[nH]c2=S)c1 | -10.9 | 95.8* | 9.0 | 5.9
SMILES | Cardio protect | ALR H2O2 inh | NTR1 agonist | UBC9 SUMO inh
Cc1cc(NC(=O)CCC(=O)N(Cc2ccco2)C2(C(=O)NC3CCCC3)CCC(C)CC2)no1 (configuration not stated) | 0.2 | nt | 1.2 | 3.7
Cc1cc(=O)[nH]c(N/N=C/c2c(F)c(F)c(F)c(F)c2F)n1 | 2.1 | 75.9* | -1.7 | 5.8
N#Cc1c(-c2ccco2)nc(SCc2ccc(F)cc2)[nH]c1=O | -2.7 | -12.7 | -0.6 | 18.1
CC(OC(=O)Cc1n[nH]c(=O)c2ccccc12)C(=O)Nc1ccc(Cl)cn1 (configuration not stated) | 58.1* | 1.9 | 1.5 | 3.9
Nc1nc(N2CCN(c3ccccc3)CC2)n[nH]1 | 2.2 | 99.7* | 0.8 | 22.4
COC(=O)[C@@]1(Cc2ccc(OC)cc2)[C@H]2c3cc(C(=O)N4CCCC4)n(CCO)c3C[C@H]2CN1C(=O)c1ccccc1 | nt | nt | -0.4 | 15.6
Cn1cccc1C(=O)NC(=O)COC(=O)c1ccc(S(C)(=O)=O)c([N+](=O)[O-])c1 | -8.1 | -24.5 | 14.3 | nt
COc1cc(NC(C)CCCN)c2ncccc2c1 (configuration not stated) | -39.4 | 25.1 | -1.7 | nt
CCCCc1cc(=O)oc2cc(O)ccc12 | 52.5* | 46.4 | 2.0 | 29.0
Cc1nn(CCc2n[nH]c(=S)n2-c2ccc(F)cc2)c(C)c1[N+](=O)[O-] | 3.8 | 80.8* | 0.5 | -6.5
